Assay outcomes from PubChem BioAssay.
The list is not random: actives were taken first. Their share in the collection is about 12%.
HP1b binding inh: blocks HP1-beta chromodomain binding to methylated histone tails; AlphaScreen HP1-beta / biotin-H3K9me3 peptide binding; Potency, µM (highest dose often 114 µM), for inactives: at the highest dose activity change, negative = inhibition, most hits filed as inhibitors; P83916; 390,000 tested, 0.56% active; further: nearly all actives have a fitted effect of over 70% in size
Target sequence (P83916 whole entry, looked up): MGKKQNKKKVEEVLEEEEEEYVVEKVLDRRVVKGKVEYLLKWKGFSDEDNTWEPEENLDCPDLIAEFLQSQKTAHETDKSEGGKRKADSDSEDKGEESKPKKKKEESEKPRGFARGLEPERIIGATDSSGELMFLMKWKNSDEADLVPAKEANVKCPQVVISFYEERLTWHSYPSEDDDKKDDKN
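AlphaScreen: HP1-beta (50 nM) preformed 30 min with biotin-H3(1-18)K9me3 peptide (50 nM) in PBS pH 7.4, 0.01% Tween-20. Compound added for 30 min at RT, then streptavidin donor/nickel chelate acceptor beads (10 ug/mL) for 30 min.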
L3MBTL1 block: blocks human L3MBTL1; Q9Y468; 230,000 tested, 0.66% active; Potency, µM (titrated, usually from 57.1 µM), without a hit: at the highest dose activity, negative = inhibition, hits mostly inhibitors; AlphaScreen L3MBTL1–H3K9me1 peptide binding; further: on the % scale 0 is the no-effect control and ±100 the full control effect; nearly all actives have a fitted effect of over 60% in size
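Read-out is AlphaScreen signal from streptavidin donor and nickel chelate acceptor beads (10 ug/mL final each) bridging L3MBTL1 (50 nM) and biotinylated K9-monomethylated H3(1-15) peptide (75 nM), after 30 min compound exposure at room temperature.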
BAZ2B inh: inhibitors of human BAZ2B bromodomain. AlphaScreen BAZ2B-H3K14Ac peptide displacement. 360,000 tested, 4.4% active. Q9UIF8. Potency, µM (series often up to 114 µM), for the others: at the highest dose activity change, negative = inhibition, usual class: inhibitors; further: on the % scale 0 is the no-effect control and ±100 the full control effect; nearly all actives have a fitted effect of over 60% in size
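AlphaScreen luminescence quantifies BAZ2B engagement of H3K14Ac peptide; the protein and biotinylated peptide are both at 50 nM final, buffer PBS pH 7.4 with 0.01% Tween-20, all steps at room temperature.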
G9a inh: G9a (human) methyltransferase inhibition; 350,000 tested, 8.8% active; G9a H3K9 monomethylation, AlphaScreen, 2 h; Q96KQ7; Potency, µM (top dose mostly 102 µM), without a hit: at the top dose activity, negative = inhibition, most hits filed as inhibitors; further: on the % scale 0 is the no-effect control and ±100 the full control effect; nearly all actives have a fitted effect of over 75% in size
Target sequence (Q96KQ7 913-1193 limits assumed): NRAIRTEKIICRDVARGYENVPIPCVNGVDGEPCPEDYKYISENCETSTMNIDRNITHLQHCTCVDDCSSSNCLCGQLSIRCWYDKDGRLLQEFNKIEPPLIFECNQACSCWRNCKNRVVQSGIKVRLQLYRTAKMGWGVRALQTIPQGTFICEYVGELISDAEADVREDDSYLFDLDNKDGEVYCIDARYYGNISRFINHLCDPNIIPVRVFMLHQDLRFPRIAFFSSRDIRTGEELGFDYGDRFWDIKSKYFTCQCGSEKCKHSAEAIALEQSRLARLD
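Readings reflect AlphaScreen signal from monomethyl-H3K9 antibody detection. HMT at 20 nM; substrate b-H3K9 500 nM; cofactor SAM 20 uM; 2 h RT reaction; compounds tested as titrations in qHTS with 15 min preincubation.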
Sfp PPTase inh: Sfp phosphopantetheinyl transferase inhibition. Q9F4F7. Biochemical Sfp PPTase activity, qHTS. Potency, µM, for inactives: largest response in the series, negative = inhibition, actives largely listed as inhibitors. 310,000 tested, 3.5% active. AID 1490;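 further: the enzyme is Sfp with the accession as filed and its product quenches rhodamine fluorescence; 0% = enzyme reaction without inhibitor and -100% = no enzyme wells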
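Fluorescence-quenching assay with 15 nM Sfp, 5 uM rhodamine-CoA and 12.5 uM BHQ-2-labelled ybbR peptide in pH 7.6 Hepes/MgCl2 buffer. Enzyme was pre-incubated with compound for 15 min at room temperature. Rate was taken from the 30-min fluorescence change (525/598 nm).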
JMJD2A Tudor: blocks the human JMJD2A Tudor domain; AlphaScreen JMJD2A-Tudor / H3K4me3 peptide binding; O75164; AID 504339; 390,000 tested, 4.4% active; Potency, µM (highest dose often 114 µM), for inactives: top-dose activity change, negative = inhibition, hits mostly inhibitors; further: on the % scale 0 is the no-effect control and ±100 the full control effect; nearly all actives have a fitted effect of over 50% in size
Numbers without * were called inactive; ? = inconclusive; . = no result shown; ! = not active in a repeat; [ ] = remark or other dose. The call rests on the fitted dose curve; in most records, active means well fitted curve in the direction sought with a large enough effect; inconclusive means small, poorly fitted or top-dose-only effect, or another doubt; inactive means no such curve, though single readings can be large; an effect the other way counts as inactive or inconclusive. Potency means the concentration at half of the fitted maximal effect.

SMILES	HP1b binding inh	L3MBTL1 block	BAZ2B inh	G9a inh	Sfp PPTase inh	JMJD2A Tudor
COc1ccccc1C1C=C(c2ccc(Cl)cc2)Nc2nc(NS(C)(=O)=O)nn21 (stereo not given)	.	4.1%	2.9%	50.1µM*	14.1%	.
CCN(CC(=O)Nc1c(F)cccc1F)C(=O)c1ccccn1	33.1%	1.7%	-3.1%	-11.4%[12.7 µM]	.	-16.0%
COc1ccccc1N=Nc1[nH]c2ccc(C)cc2c1O	-1.2%	-10.5%	50.1µM*	11.2µM*	6.5%	?
CC(=O)Nc1sc2c(c1CN1CCCC1)CCCC2	-2.7%	.	0.5%	?	13.9%	-19.0%
CCOc1cc(CN2CCN(c3cccc(C(F)(F)F)c3)CC2)ccc1OC	?	.	8.91µM*	22.4µM*	-26.7%	8.91µM*
Cc1cc(C)cc(NC(=O)CC2NCCNC2=O)c1 (stereo not given)	11.8%	.	9.5%	3.6%[59 µM]	17.1%	-10.6%
NC(=O)C1CCCN(C(=S)NCc2ccc3c(c2)OCO3)C1 (stereo not given)	22.3%	-5.7%	0.1%	50.1µM*	14.9%	-5.0%
CC(=O)Nc1cccc(NC(=O)Nc2ccc(C(C)=O)cc2)c1	38.3%	-7.1%[11.4 µM]	7.6%	9.3%[12.7 µM]	3.8%	-4.3%
CCCN(CCC)C(=O)c1cn(CC)c2ccc(S(=O)(=O)N3CCCCC3)cc2c1=O	17.2%	.	-13.4%	37.3%[59 µM]	4.0%	-13.9%
CSc1nc(-c2ccco2)nn1C(=O)c1ccc(Cl)cc1	.	.	-22.9%	79.4µM*	8.7%	.
O=C(NC1CCCCC1)c1nn2c(C(F)(F)F)cc(-c3ccco3)nc2c1Br	10.2%	-11.3%	-2.0%	?	50.1µM*	-6.9%
CCC(C)(C)n1nnnc1C(c1ccc(O)c(OC)c1)N1CCN(c2nc3ccccc3s2)CC1 (stereo not given)	-27.9%	-13.2%	-35.6%	2.51µM*	39.8µM*	-32.4%
C=CCn1c(O)c(N=NC(=S)Nc2ccc(OC)c(Cl)c2)c2ccccc21	?	-24.5%	7.94µM*	35.5µM*	1.78µM*	?
CC(C)Cn1c(-c2ccc(F)cc2)n[nH]c1=S	?	-0.5%	5.2%	?	-66.6%	7.94µM*
C=C(C)Cn1c(-c2ccncc2)n[nH]c1=S	8.4%	0.1%	?	14.1µM*	?	50.1µM*
COc1ccc(N2C(=NC(=O)C3CCCCC3)SC3CS(=O)(=O)CC32)c(OC)c1 (stereo not given)	5.9%	.	-28.4%	65.5%	12.8%	28.2µM*
N=C(N)c1ccc(N)cc1	53.5%	8.1%	-1.3%	1µM*!	.	-2.2%
Cc1cc(C)cc(Oc2c(C(F)(F)F)oc3c(CN4CCCC(C)C4)c(O)ccc3c2=O)c1 (stereo not given)	33.0%	.	0.2%	0.0%[59 µM]	.	-3.1%
CC(=O)NCCNc1nc(-c2ccccc2C)nc2ccccc12	.	.	.	6.3%[0.501 µM]	19.3%	.
Fc1ccc(CN2CCN(c3ncccn3)CC2)c(F)c1	-23.6%	-1.0%	3.6%	.	?	17.8µM*
COc1ccc(C(=O)N2CCC3(CCN(Cc4ccccc4)CC3)CC2)cc1	.	.	.	4.2%[12.7 µM]	20.1%	.
Cc1cc(NC(=S)Nc2ccc(C)c(Cl)c2)n[nH]1	-14.0%	-19.2%	?	1.26µM*	?	?
CC(=O)N1c2ccc(S(=O)(=O)NCCC(=O)Nc3ccc(Br)c(C)c3)cc2CC1C (stereo not given)	26.3%	.	-11.9%	-0.4%[59 µM]	.	-14.7%
Cc1c(C)n(CC(O)CNc2ccccc2)c2ccccc12 (stereo not given)	?	-16.6%	25.1µM*	12.6µM*	-27.3%	25.1µM*
CCOc1ccccc1Nc1nnc(SC(C)C(=O)Nc2nc(-c3ccccc3)cs2)s1 (stereo not given)	25.2%	-5.0%	-7.3%	?	2.8%	-9.3%
Cc1ccc(OCCCCNC2CCCCC2)c(C)c1	-22.2%	30.7%	79.4µM*	14.1µM*	-10.0%	28.2µM*
CCn1c(C(=O)N2CCC(C(=O)NCc3ccc4c(c3)OCO4)CC2)cc2sccc21	12.6%	-4.3%	-35.6%	44.7µM*	3.4%	?
